From PubChem BioAssay (EPA / NIEHS)
Several values for one entry are separate records, joined by “and”; a condition that tells them apart may be missing. Identical values can stand only once. Where a structure was tested more than once in an assay, its records may differ in their call. Activity calls are given as the source filed them. Rule for the calls: active = hit-call score of the fitted dose curve at least 0.9, where 1 is the maximum; inactive = score below 0.9.

read-out: Interferon-inducible T-cell alpha chemoattractant (ITAC), CXCL11 (gene 6373); assay: BSK_hDFCGF_ITAC: BioMAP Diversity Plus: hDFCGF Assay for Interferon-inducible T-cell alpha chemoattractant (ITAC) Biomarker Activity (AID 2284251); conditions: primary human foreskin fibroblasts
Method: BSK_hDFCGF is a cell-based, multiplexed-readout assay that uses foreskin fibroblast, a human skin primary cell, with measurements taken at 24 hours after chemical dosing in a 96-well plate.BSK_hDFCGF_ITAC is an assay component measured in the BSK_hDFCGF assay. It measures I-TAC antibody related to regulation of gene expression using ELISA technology.Data from the assay component BSK_hDFCGF_ITAC was analyzed at the endpoint, BSK_hDFCGF_ITAC, in the positive analysis fitting direction relative to DMSO as the negative control and baseline of activity. Using a type of binding reporter, gain or loss-of-signal activity can be used to understand protein changes. To generalize the intended target to other relatable targets, this assay endpoint is annotated to the 'cytokine' intended target family, where the subfamily is 'chemotactic factor'.
The levels of cell surface (or secreted, indicated by the prefix "s") biomarker endpoints were measured by ELISA. Overt cytotoxicity to cells in confluent adherent cultures (all systems other than the BT system) was assessed by measuring total protein levels using sulforhodamine B (SRB) staining in parallel cultures at the time of biomarker measurements, indicated as SRB endpoints. For proliferation assays for adherent cell types, individual cell types are cultured at sub-confluence and relative cell numbers quantified by SRB staining at time points optimized for each system (48 h: 3C and CASM3C systems; 72 h: BT and HDF3CGF systems; 96 h: SAg system). SRB was performed by staining cells with 0.1% SRB after fixation with 10% TCA and reading wells at 560 nm.Viability and proliferation of PBMC (T cells) was quantified by Alamar Blue reduction for the SAg and BT systems. For PBMC viability (referred to as PBMC Cytotoxicity within the assay endpoint names), cells were plated (75,000/well in a 96-well plate) and then chemical samples added for 1 h before addition of activators, SEB and TSST-1 (20 ng/mL final concentration each). Cells were incubated for 90 h. Then, Alamar Blue (20 uL/well) (Invitrogen, Cat DAL1100) was added for 6 h, and the plates were read with a fluorescence microplate reader at 546/580 nm (excitation/emission). For PBMC proliferation, cells were plated and activated as above but incubated for only 16 h prior to addition of Alamar Blue. Plates were read after 6 h.

SMILES	outcome	AC50
NC(=O)C(F)(F)C(F)(F)C(F)(F)C(F)(F)F	inactive	–
C=CC(=O)OCC(F)(F)C(F)(F)C(F)(F)C(F)(F)C(F)(F)C(F)(F)C(F)(F)F	inactive	–
C=C(C)C(=O)OCC(F)(F)C(F)(F)C(F)(F)C(F)(F)C(F)(F)C(F)(F)C(F)(F)F	inactive	–
FC(F)(F)C(F)(F)C(F)(F)CI	inactive	0.22 µM (active)
FC(F)(F)C(F)(F)C(F)(F)C(F)(F)C(F)(F)C(F)(F)CC1CO1 (stereo not given)	inactive	–
FC(F)(F)C(F)(F)C(F)(F)N(C(F)(F)C(F)(F)C(F)(F)F)C(F)(F)C(F)(F)C(F)(F)F	inactive	–
OCC(F)(F)C(F)(F)C(F)(F)C(F)F	inactive	–
OCC(F)(F)C(F)(F)C(F)(F)C(F)(F)C(F)(F)C(F)(F)F	inactive	49.4 µM (active)
C=CC(F)(F)C(F)(F)C(F)(F)C(F)(F)C(F)(F)C(F)(F)C(F)(F)C(F)(F)C=C	inactive	–
FC(F)(F)C(F)(F)C(F)(F)C(F)(F)C(F)(F)C(F)(F)C(F)(F)C(F)(F)F	inactive	–
FC(F)(F)C(F)(F)C(F)(F)C(F)(F)C(F)(F)C(F)(F)C(F)(F)C(F)(F)CCS	inactive	–
FC(F)(F)C(F)(F)C(F)(F)C(F)(F)C(F)(F)C(F)(F)CCS	inactive	–
C=CC(=O)OCC(F)(F)C(F)(F)C(F)(F)C(F)(F)COC(=O)C=C	–	6.61 µM (active) and 5.23 µM (active)
CC(C)(C)C(=O)CC(=O)C(F)(F)C(F)(F)C(F)(F)F	inactive	–
O=C(Cl)C(F)(F)C(F)(F)C(F)(F)C(F)(F)C(F)(F)C(F)(F)C(F)(F)C(F)(F)F	–	20.4 µM (active) and 48.2 µM (active) and 30 µM (active)
O=C(O)C(F)(F)C(F)(F)C(F)(F)C(F)(F)F	inactive	–
O=C(O)C(F)(OC(F)(F)C(F)(OC(F)(F)C(F)(OC(F)(F)C(F)(F)C(F)(F)F)C(F)(F)F)C(F)(F)F)C(F)(F)F (stereo not given)	inactive	–
COC(=O)CCC(F)(F)C(F)(F)C(F)(F)C(F)(F)F	inactive	–

SMILES	outcome	AC50
C=C(C)C(=O)OCCC(F)(F)C(F)(F)C(F)(F)C(F)(F)C(F)(C(F)(F)F)C(F)(F)F	inactive	–
FC(F)(Br)C(F)(F)C(F)(F)C(F)(F)C(F)(F)C(F)(F)Br	inactive	–
O=C(O)C(F)(F)C(F)(F)F	inactive	–
O=C(O)C(F)(F)C(F)(F)C(F)(F)C(F)(F)C(F)(F)C(F)(F)C(F)(F)C(F)(F)C(F)(F)C(F)(F)C(F)(F)C(F)(F)F	inactive	3.49 µM (active)
O=C(O)C(F)(F)C(F)(F)C(F)(F)C(F)(F)C(F)(F)C(F)(F)C(F)(F)C(F)(F)C(F)(F)C(F)(F)C(F)(F)C(F)(F)C(F)(F)F	inactive	5.22 µM (active)
FC(F)(I)C(F)(F)C(F)(F)C(F)(F)I	–	29.2 µM (active) and 46.2 µM (active) and 52 µM (active)
O=C(O)C=C(C(F)(F)F)C(F)(F)F	inactive	–
O=C(O)C(F)(F)C(F)(F)C(F)F	inactive	–
OCCCC(F)(F)C(F)(F)C(F)(F)C(F)(F)C(F)(F)C(F)(F)C(F)(F)F	–	13 µM (active) and 11.8 µM (active)
O=S(=O)(OCC(F)F)C(F)(F)F	inactive	–
FC(F)(F)C(F)(F)C(F)(F)C(F)(F)CCI	inactive	–
CCCCC(CC)COP(=O)(O)OCC(CC)CCCC (stereo not given)	–	29.7 µM (active) and 20 µM (active)
O=C(O)C(F)(F)C(F)(F)C(F)(F)F	inactive	–
FC(F)(F)C(F)(F)C(F)(F)C(F)(F)C(F)(F)C(F)(F)C(F)(F)Br	inactive	–
C=CC(F)(F)C(F)(F)C(F)(F)C(F)(F)C(F)(F)C(F)(F)C(F)(F)C(F)(F)F	inactive	–
CCCCCCCCC(F)(F)C(F)(F)C(F)(F)C(F)(F)C(F)(F)C(F)(F)F	inactive	–
O=S(=O)(OCCOC(F)(F)F)C(F)(F)F	inactive	–
O=C(O)C(F)(OC(F)(F)C(F)(OC(F)(F)C(F)(F)C(F)(F)F)C(F)(F)F)C(F)(F)F (stereo not given)	inactive	–
